The source of these data is PubChem BioAssay AID1479148 (National Center for Advancing Translational Sciences (NCATS), 2020).

Molecules are shown by their SMILES. Inconclusive results are not listed. Values without a mark were called inactive. The source made the active and inactive calls. Calls come from the whole dose curve.

A short description of the assay: Confirmatory qHTS for inhibitors of SARS-S pseudo-typed particle cell entry. Conditions: SARS-S pseudotyped particle cell entry, reporter luminescence; series mostly up to 57.1 µM; activity change, negative = inhibition: at the top concentration.
In the case of `C[C@]12CC[C@H](O)C[C@H]1CCC1C2CC[C@]2(C)[C@@H](c3ccc(=O)oc3)C[C@H]3O[C@]132` (stereo partly drawn), the Potency is 5.41 µM (active).

Consider `CN1CCN(CCC=C2c3ccccc3Sc3ccc(S(=O)(=O)N(C)C)cc32)CC1`, for which the Potency is 6.07 µM (active).

`C/C=C(/C)C(=O)O[C@H]1C(C)=CC23C(=O)C(C=C(CO)[C@@H](O)[C@]12O)[C@H]1[C@@H](C[C@H]3C)C1(C)C` (stereo partly drawn): the Potency was 0.0121 µM (active).

As for `c1ccc2c(c1)Sc1ccccc1N2CC1CN2CCC1CC2` (stereo not drawn), the Potency was 27.1 µM (active).

For `C[n+]1c2cc(N)ccc2cc2ccc(N)cc21` (tested in a mixture with another compound), the Potency was 6.81 µM (active).

Regarding `CC(C)C[C@H](NC(=O)[C@H](CCc1ccccc1)NC(=O)CN1CCOCC1)C(=O)N[C@@H](Cc1ccccc1)C(=O)N[C@@H](CC(C)C)C(=O)[C@@]1(C)CO1`, the Potency was 0.681 µM (active).

Take `CC[C@@]1(O)C(=O)OCc2c1cc1n(c2=O)Cc2c-1nc1ccccc1c2/C=N/OC(C)(C)C`: the Potency was 0.0857 µM (active).

For the compound `COc1cc([C@@H]2c3cc4c(cc3C(O[C@@H]3O[C@@H]5CO[C@@H](c6cccs6)OC5[C@H](O)[C@H]3O)C3COC(=O)[C@@H]32)OCO4)cc(OC)c1O` (stereo partly drawn), the Potency was 1.08 µM (active).

Take `C[C@@H]1CCO[C@H]2Cn3cc(C(=O)NCc4ccc(F)cc4F)c(=O)c(O)c3C(=O)N12`: the Potency is 0.0096 µM (active).

With `C=C(C)[C@H]1Cc2c(ccc3c2O[C@@H]2COc4cc(OC)c(OC)cc4[C@@H]2C3=O)O1`, the Potency was 0.0341 µM (active).

Consider `CC(C)(C)C(=O)OCOP(=O)(COCCn1cnc2c(N)ncnc21)OCOC(=O)C(C)(C)C`, for which the Potency is 0.0383 µM (active).

In the case of `CN1CCC(=C2c3ccccc3CCc3sccc32)CC1`, the Potency is 27.1 µM (active).

Consider `CN(C)[C@@H](CCOc1cccc2ccccc12)c1ccccc1`, for which the Potency was 6.81 µM (active).

Regarding `CCCCCCCCCCCC[n+]1ccc2ccccc2c1`, the Potency is 3.83 µM (active).

As to `CN1CCC(=C2c3ccccc3C=Cc3ccccc32)CC1`, the Potency is 27.1 µM (active).

In the case of `NCCNc1ccc(NCCN)c2c1C(=O)c1ccncc1C2=O`, the Potency was 0.857 µM (active).

For `Nc1nc(Cl)nc2c1ncn2C1CC(O)C(CO)O1` (stereo not drawn), the Potency is 12.1 µM (active).

For the compound `Cc1nnc(C(=O)NC(C)(C)c2nc(C(=O)NCc3ccc(F)cc3)c(O)c(=O)n2C)o1`, the Potency is 0.0108 µM (active).

`Oc1c(Cl)cc(Cl)c(Cl)c1Cc1c(O)c(Cl)cc(Cl)c1Cl`: the Potency is 1.21 µM (active).

Take `CC[C@@]1(O)C(=O)OCc2c1cc1n(c2=O)Cc2cc3c([N+](=O)[O-])cccc3nc2-1`: the Potency is 0.124 µM (active).

`CN(C)CC/C=C1\c2ccccc2Sc2ccc(Cl)cc21`: the Potency is 21.5 µM (active).

Regarding `Cc1cn([C@H]2C[C@H](N=[N+]=[N-])[C@@H](CO)O2)c(=O)[nH]c1=O`, the Potency was 0.271 µM (active).

With `CC(=O)Oc1ccccc1C(=O)Nc1ncc([N+](=O)[O-])s1`, the Potency was 12.1 µM (active).

Take `CCCCCCOC(=O)NC(=N)c1ccc(NCc2nc3cc(C(=O)N(CCC(=O)OCC)c4ccccn4)ccc3n2C)cc1`: the “activity change, negative = inhibition” value was -68.1%.

Take `COC(=O)C[C@](O)(CCCC(C)(C)O)C(=O)O[C@@H]1C(OC)=C[C@]23CCCN2CCc2cc4c(cc2[C@H]13)OCO4`: the Potency was 1.52 µM (active).

Turning to `N/C(=N\N=C\c1ccc(Cl)cc1)N/N=C/c1ccc(Cl)cc1`, the “activity change, negative = inhibition” value is -27%.

As for `CC(C)OC(=O)OCOP(=O)(CO[C@H](C)Cn1cnc2c(N)ncnc21)OCOC(=O)OC(C)C`, the Potency was 0.0429 µM (active).

As to `CCCCCCCCCCCCCC[n+]1ccc(C)cc1`, the Potency is 3.83 µM (active).

For the compound `CCc1c2c(nc3ccc(OC(=O)N4CCC(N5CCCCC5)CC4)cc13)-c1cc3c(c(=O)n1C2)COC(=O)[C@]3(O)CC`, the “activity change, negative = inhibition” value was -64%.

Turning to `COc1ccc2cc1Oc1ccc(cc1)C[C@H]1c3c(cc4c(c3Oc3cc5c(cc3OC)CCN(C)[C@@H]5C2)OCO4)CCN1C`, the Potency was 2.15 µM (active).

As for `Cc1oncc1C(=O)Nc1ccc(C(F)(F)F)cc1`, the “activity change, negative = inhibition” value was 0%.

On to `CN[C@H]1CC[C@@H](c2ccc(Cl)c(Cl)c2)c2ccccc21`, for which the Potency is 19.2 µM (active).

With `CNC(=O)c1cc(Oc2ccc(NC(=O)Nc3ccc(Cl)c(C(F)(F)F)c3)c(F)c2)ccn1`, the Potency is 8.57 µM (active).
